Compound activity as filed in PubChem BioAssay.
Most compounds without a hit are left out; they make up all but 2.1% or so of the library.
eIF4H FP inh: human eIF4H binding inhibitors, primary screen, translation initiation inhibitor project, biochemical, uHTS, fluorescence polarization; Eukaryotic translation initiation factor 4H (Homo sapiens), Q15056; eIF4H fluorescence polarization binding assay; inhibition, % at 35 µM; 290,000 compounds, 0.94% hits; AID 2012, 2009;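 further: calls also rest on retests at 20 µM and on dose response follow-up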
MLLE-PAM2 inh: inhibitors of PABP1 MLLE–PAM2 peptide binding, primary screen, biochemical, fluorescence polarization, FITC-PAM2, GST-MLLE; Polyadenylate-binding protein 1 (Homo sapiens), P11940; AID 588489, 2011; 360,000 compounds, 0.36% hits; inhibition, % at 20 µM; in the data active means inhibition above about 35%, passing the limit was not always enough;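 further: plate controls were DMSO wells with GST-MLLE for no effect and wells lacking GST-MLLE protein for full effect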
Target sequence (P11940 whole entry, looked up): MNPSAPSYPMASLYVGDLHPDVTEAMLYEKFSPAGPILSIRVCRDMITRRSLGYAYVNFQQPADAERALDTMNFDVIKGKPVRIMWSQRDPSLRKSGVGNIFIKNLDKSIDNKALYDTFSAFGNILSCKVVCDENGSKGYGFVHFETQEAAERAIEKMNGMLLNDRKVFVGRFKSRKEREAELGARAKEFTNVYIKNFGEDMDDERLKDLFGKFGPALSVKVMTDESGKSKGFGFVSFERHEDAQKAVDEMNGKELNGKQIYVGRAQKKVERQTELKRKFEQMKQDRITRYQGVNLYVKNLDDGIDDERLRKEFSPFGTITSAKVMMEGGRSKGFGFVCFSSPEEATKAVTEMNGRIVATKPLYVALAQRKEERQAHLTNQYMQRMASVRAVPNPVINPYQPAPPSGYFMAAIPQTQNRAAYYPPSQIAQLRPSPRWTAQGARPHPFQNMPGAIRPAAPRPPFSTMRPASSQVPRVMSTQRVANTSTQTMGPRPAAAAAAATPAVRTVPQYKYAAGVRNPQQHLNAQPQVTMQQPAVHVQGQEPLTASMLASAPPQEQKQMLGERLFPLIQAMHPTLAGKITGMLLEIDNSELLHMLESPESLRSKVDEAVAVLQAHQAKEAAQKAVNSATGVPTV
CendR NRP1 mod: modulators of CendR peptide binding to NRP-1, primary screen, biochemical, fluorescence polarization, uHTS. FAM-RPARPAR peptide binding to NRP-1. inhibition, % at 25 µM. 360,000 compounds, 0.85% hits. AID 602438, 2012;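 active means inhibition or corrected inhibition above about 18%, plus a signal ratio from 0.5 to 1.5, limit read from the data, passing the limit was not always enough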
PABP polyA inh: PABP poly(A) RNA binding inhibitors, primary screen, biochemical, fluorescence polarization, uHTS; Polyadenylate-binding protein 1 (Homo sapiens), P11940; inhibition, % at 35 µM; 290,000 compounds, 1% hits; AID 2014, 2009;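 further: calls also rest on retests at 20 µM and on dose response follow-up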
Active calls of the source: *; ? = inconclusive; / = no result shown; + = active, no number. Unless noted, how the calls were made is not given here.

SMILES | eIF4H FP inh | MLLE-PAM2 inh | CendR NRP1 mod | PABP polyA inh
O=C(COc1coc(CN2CCN(c3ccccc3)CC2)cc1=O)NC1CCCCC1 | / | 9.2 | 11.9 | /
CS(=O)(=O)c1ccc(Cl)c(NC(=O)c2cccc(-n3cnnn3)c2)c1 | / | -10.6 | 7.5 | /
O=C(CN1CCN(Cc2ccccc2Cl)CC1)N/N=C/C=C/c1ccco1 | 0.8 | -14.1 | -13.4 | -14.3
CCN(CC)C(=O)Cn1cc(C(=O)C(=O)N2CCN(c3ccccc3)CC2)c2ccccc21 | 2.5 | -2.3 | 24.6* | 4.3
Cn1cccc1/C=C1\SC(=O)N(c2ccc(O)cc2)C1=O | 0.7* | 17.4 | -71.8 | 80.5*
Cc1[nH]c2ccccc2c1C1=NNC(=Nc2ccc(F)cc2)SC1 | + | -143.0 | -7.4 | 85.5*
OC(c1cccnc1)c1nc(-c2ccc3c(c2)OCO3)cs1 (stereo unspecified) | / | -20.5 | -2.5 | /
CC(Oc1ccccc1)C(=O)Nc1ccc(F)c(S(=O)(=O)N2CCOCC2)c1 (stereo unspecified) | / | -2.2 | -1.8 | /
C[C@]12CCC3C(CC=C4C[C@@H](O)CC[C@@]43C)C1CCC2[C@]1(C)CCC(=O)O1 (stereo partly specified) | 1.6 | 1.0 | -19.4 | -8.2
C[C@H](O)CNC(=O)c1[nH]cnc1C(=O)Nc1ccc(CNC(=O)OC(C)(C)C)cc1 | / | -5.2 | -15.5 | /
COC(=O)c1ccc(NS(=O)(=O)c2cc3c4c(c2)CCN4C(=O)CC3)cc1 | / | 6.8 | 7.4 | /
O=C(N/N=C/c1ccc2c(c1)OCO2)c1cccc2ccccc12 | -14.5 | 5.6 | 29.9* | -1.0
O=C(O)c1ccc(CSc2nc3c(c(=O)[nH]2)CCC3)cc1 | / | 1.8 | -6.8 | /
O=C1OCC2OC(O)C(O)C(O)C2OC(=O)c2cc(O)c(O)c(O)c2-c2c(O)c(O)c3oc(=O)c4c(c(O)c(O)c5oc(=O)c2c3c54)-c2c1cc(O)c(O)c2O (stereo unspecified) | 82.6* | / | / | 105.5*
CN1CCN(C(c2ccccn2)c2cc(Cl)c3cccnc3c2O)CC1 (stereo unspecified) | 28.0 | 43.2* | -8.6 | -2.3
COc1ccc(C(=O)NCCn2cc(SCC(=O)Nc3nnc(C)s3)c3ccccc32)cc1 | / | 9.7 | 24.2* | /
Nc1cccnc1Sc1cccc(Cl)c1 | 13.9 | 38.2* | -3.0 | 10.0
CCOCCCNC(=O)C(NC(=O)CNC(C)=O)c1ccc(Cl)cc1 (stereo unspecified) | -5.2 | 6.2 | 24.1* | -14.6
Cc1nc(SCC(=O)NCC2CCCO2)c2c3c(sc2n1)CCCC3 (stereo unspecified) | -16.8 | 22.5 | 29.6* | 1.7
CC(=O)c1cccc(NC(=O)CCc2nnc3ccc(N4CCOCC4)nn23)c1 | -2.0 | 3.2 | 2.4 | -5.1
Cc1ccc(-c2c(C#N)c(N)nc3c2CCCCC3)o1 | 63.1* | 8.7 | -1.6 | 84.8*
CCN(CC)S(=O)(=O)c1cccc(NC(=O)COC(=O)c2n[nH]c(=O)c3ccccc23)c1 | -0.7 | -22.6 | 12.3 | 68.0*
COc1ccc(OC)c(S(=O)(=O)N2CCN(C(=O)c3cc(C4CC4)nn3-c3ccccc3)CC2)c1 | / | 67.8* | -0.7 | /
CC(=O)c1c(N2CCOCC2)nc2ccc(Br)cc2c1-c1ccccc1 | 5.2 | -5.9 | -10.0 | -2.1
CCN(CC)C(=O)c1ncn(C)c1C(=O)N(CC)CC | / | -129.8 | 16.6 | /
SMILES | eIF4H FP inh | MLLE-PAM2 inh | CendR NRP1 mod | PABP polyA inh
CC(=O)Nc1ccc(/C=C/c2noc(-c3ccccc3O)n2)cc1 | -1.0 | -15.0 | 15.4 | -7.8
COC(=O)C[C@H]1c2cc(F)cc(F)c2S(=O)(=O)N1C1CCN(Cc2ccccc2)CC1 | / | 19.5 | 26.8* | /
Cc1noc(C)c1NC(=O)N(C)C[C@@H]1OCc2cnnn2CCCC(=O)N([C@@H](C)CO)C[C@@H]1C | / | 3.9 | 4.3 | /
COc1ccc(Cn2cc(CN3CC(N4CCN(C)CC4)CS3(=O)=O)nn2)cc1 (stereo unspecified) | / | / | -9.4 | /
Oc1cc(NCCN2CCOCC2)cc2cccnc12 | / | 31.9 | 29.3* | /
COc1cc2c(C(=O)N3CCN(C)CC3)c(C)oc2cc1Br | -5.4 | -4.5 | 0.3 | -0.8
Cc1ccc(-c2cc(C(=O)N/N=C/c3c[nH]c4ccccc34)n[nH]2)o1 | -10.1 | -9.3 | -3.9 | 58.9*
COc1cccc(Nc2nc(N)c([N+](=O)[O-])c(N3CCOCC3)n2)c1 | -6.9 | 5.5 | 5.2 | -1.7
CC(C)(C)OC(=O)N1CCC(NC(=O)c2nc[nH]c2C(=O)N2CCc3ccccc3C2)CC1 | / | 4.3 | 30.0* | /
COc1ccc2c(c1)CC/C(=C/c1ccncc1)C2=O | -4.5 | 13.6 | -18.3 | -7.6
NC(=O)N(CCC(=O)O)c1ccccc1 | 62.9* | 4.3 | 5.3 | +
COc1ccc(/C=C2\SC(=S)N(CCC(=O)NC3CCCC3)C2=O)cc1OC | 8.5 | 63.0 | 22.0* | 1.6
CC1(c2nnc(Cc3ccccc3)o2)CC(c2cccc(Cl)c2)=NO1 (stereo unspecified) | -12.7 | 0.8 | 27.5* | -6.7
CCN(CC)CCCNc1cc(C(F)(F)F)c(C#N)c2nc3ccccc3n12 | 75.9 | 24.4 | -27.3 | 25.2*
COc1ccc(N2CSC3=C(C#N)C(c4cccs4)CC(=O)N3C2)cc1 (stereo unspecified) | 15.3* | -41.0 | 0.1 | 61.9*
COC(=O)[C@]12CCCCC=C1N(Cc1ccccc1)C(=O)[C@H](CC(=O)NCCCN1CCCC1=O)C2 | / | / | -9.3 | /
CSC12CCCN(CCC(C(C)(C)C)C1)C2=O (stereo unspecified) | / | / | -15.4 | /
Cc1ccc(N2C(=O)/C(=C\c3ccco3)SC2=S)cc1 | 77.4* | 8.6 | -29.8 | 28.4*
CN1CCN(C(=O)c2ccc(N(C)S(=O)(=O)c3cccs3)cc2)CC1 | -5.6 | -11.1 | 22.1* | 35.8
O=C(CN1C(=O)NC2(CCCC2)C1=O)OCCOc1ccccc1Cl | / | -5.1 | 4.0 | /
NC(=O)c1ccccc1NC(=O)C(c1ccccc1)c1ccccc1 | / | 15.0 | 40.2* | /
Cc1nc2nc(CNC(=O)OC(C)(C)C)nn2c(C)c1CCC(=O)Nc1ccc2c(c1)OCO2 | -0.4 | 1.7 | 18.7 | 11.6
O=C(CNc1ccccc1)N/N=C/c1cn(-c2ccccc2)nc1-c1ccccc1 | + | -1.1 | -15.3 | 67.2*
COc1ccccc1N1CCN(Cc2ccc(O)c3ncccc23)CC1 | 12.8 | 24.9 | -2.8 | -10.1
CCc1ccc(NC(=O)CCn2nc(C)c(S(=O)(=O)N3CCCCC3)c2C)cc1 | -13.5 | 5.9 | 23.8* | -9.5
SMILES | eIF4H FP inh | MLLE-PAM2 inh | CendR NRP1 mod | PABP polyA inh
Cc1ccc(C(=O)/C=C/NCc2ccc(F)cc2)cc1 | 1.1 | -55.5 | 35.8* | 9.9
CCCCn1c(N)c(NCc2ccccc2)c(=O)[nH]c1=O | -0.1 | 17.5 | -9.2 | 1.0
CCOC(=O)c1c(N)sc2c1CCCC2 | 6.3 | 27.3 | -2.0 | 11.9
COCCN(C(=O)COC(=O)c1sccc1C)c1c(N)n(Cc2ccccc2)c(=O)[nH]c1=O | 5.3 | 0.0 | 10.5 | 4.3
C[n+]1ccc(C(=O)Nc2ccccc2Cl)cc1 | 9.5 | -108.7 | 17.5 | 82.7*
Cc1ccc(C)c(S(=O)(=O)N2CCN(C(=O)Cc3c(F)cccc3Cl)CC2)c1 | / | 7.5 | -16.7 | /
